Vaccinia Venus: qHTS for Stage-Specific Inhibitors of Vaccinia Orthopoxvirus: Venus Reporter Primary qHTS; hit rate 0.46% among 330,000; Vaccinia virus Venus reporter expression, fluorescence; Potency, µM (doses to about 36.5 µM), without a hit: at the top dose activity change, negative = inhibition, hits mostly inhibitors; calls by dose curve; tested in A549 cells; note: potency is the fitted concentration of half-maximal effect; nearly all actives have a fitted effect of over 30% in size
Lassa entry inh: qHTS for Inhibitors of binding or entry into cells for Lassa Virus; Lassa virus pseudotype entry inhibition, cell reporter; Potency, µM (top dose mostly 37.9 µM), inactives show top-dose activity change, negative = inhibition, hits mostly inhibitors; hit rate 1.2% among 300,000; calls by dose curve; tested in HEK293 cells; note: potency is the fitted concentration of half-maximal effect; nearly all actives have a fitted effect of over 50% in size
Vaccinia mCherry: qHTS for Stage-Specific Inhibitors of Vaccinia Orthopoxvirus: mCherry Reporter Primary qHTS; Vaccinia virus mCherry reporter infection, fluorescence; Potency, µM (series often up to 36.5 µM), without a hit: at the highest dose activity change, negative = inhibition, actives largely listed as inhibitors; hit rate 0.63% among 310,000; calls by dose curve; tested in A549 cells; note: potency is the fitted concentration of half-maximal effect; nearly all actives have a fitted effect of over 35% in size
HCMV antiviral: qHTS Assay for inhibitors of the human cytomegalovirus (HCMV) | HFF cells, HCMV-luciferase reporter, 72 h; active compounds read low | activity change, negative = inhibition, % at 57.5 µM | hit rate 4.5% among 410,000; in the data active = activity change below about -60%; inconclusive = no clear call, values can overlap the other calls; inactive = above about -39%
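Steps: HFFs plated, 16 h 37C; compounds added; HCMV-luciferase added to MOI 1 PFU/cell; 72 h 37C; OneGlo reagent, 5 min room temperature; luminescence read, normalized to controls.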
Marburg entry inh: qHTS for inhibitors of binding or entry into cells for Marburg Virus. Potency, µM (top dose mostly 37.8 µM), for inactives: at the highest dose activity change, negative = inhibition, usual class: inhibitors. Marburg virus pseudotyped entry inhibition, cell reporter. hit rate 1.8% among 300,000; calls by dose curve; tested in HEK293 cells; note: potency is the fitted concentration of half-maximal effect
FMDV inh: High Throughput Screening for Foot and Mouth Disease Virus Antivirals; FMDV antiviral cell-based qHTS; Potency, µM (highest dose often 57.9 µM), for inactives: at the highest dose activity change, negative = inhibition, most hits filed as inhibitors; hit rate 1.2% among 410,000; calls by dose curve; tested in HEK293T cells; note: read-out not given here; potency is the fitted concentration of half-maximal effect; nearly all actives have a fitted effect of over 45% in size
Numbers without * were called inactive; [ ] = remark or other dose. Most compounds without a hit are left out; they make up all but 6.5% or so of the library. % is set by controls: 0 for no effect and ±100 for the full control effect.

Screening CN1/C(=C\C(=O)c2cncc(Br)c2)C(C)(C)c2ccccc21 returned Vaccinia Venus 28%, Lassa entry inh inconclusive, Vaccinia mCherry -14%, HCMV antiviral -73*, Marburg entry inh inconclusive and FMDV inh inconclusive.
`Cc1nn(-c2ccc(F)cc2)c(-n2cccc2)c1C(=O)NCCCN1CCN(c2cccc(Cl)c2)CC1` gave Vaccinia Venus inconclusive, Lassa entry inh -14%[46.1 µM], Vaccinia mCherry inconclusive, HCMV antiviral -33 and FMDV inh inconclusive.
NC(=NCc1ccc(Cl)c(Cl)c1)NC(=O)c1nc(Cl)c(N)nc1N was read as Marburg entry inh 2.5µM*.
`COCCC1CCCCN1Cc1nc(N2CCCCC2)c2cc(OC)c(OC)cc2n1` (stereo not drawn) gave Vaccinia Venus -1%, Vaccinia mCherry -15% and FMDV inh -3%.
`COc1ccc(C2c3c(-c4ccccc4O)n[nH]c3C(=O)N2CCc2ccccc2)cc1` (stereo not drawn) gave Vaccinia Venus -7%[7.34 µM], Lassa entry inh inconclusive, Vaccinia mCherry -3%[7.34 µM], HCMV antiviral -67*, Marburg entry inh inconclusive and FMDV inh -25%.
Screening Cc1cccc(Cn2nnc3c2C(=O)c2ccccc2C3=O)c1 returned Lassa entry inh inconclusive, HCMV antiviral -100*, Marburg entry inh inconclusive and FMDV inh inconclusive.
For Cc1ccc(NC(=O)CSc2nc3ccccc3c3nc(CCn4c(C)nc5ccccc54)nn23)cc1F the results were Vaccinia Venus inconclusive, Lassa entry inh -12%[46.1 µM], Vaccinia mCherry inconclusive, HCMV antiviral -11 and FMDV inh -27%.
`Cc1ccc2onc(CNC(=O)N3CCN(c4cccc(C)c4C)CC3)c2c1` gave Vaccinia Venus -22%, Lassa entry inh -14%[46.1 µM], Vaccinia mCherry -17%, HCMV antiviral -4 and FMDV inh -18%.
CN(Cc1ccc2c(c1)CN(C(=O)c1cccc(N(C)C)c1)CCO2)Cc1cc(C2CC2)n[nH]1 was read as Vaccinia Venus 3%, Vaccinia mCherry 5% and FMDV inh -25%.
For COc1ccc(N(Cc2nc3ccccc3[nH]2)Cc2nnnn2-c2c(C)cccc2C)cc1 the results were HCMV antiviral 28.
Screening CC(C)N1C(=O)C(Cc2nc3ccccc3c(=O)n2-c2ccccc2)c2ccccc21 (stereo not drawn) returned Vaccinia Venus -17%, Lassa entry inh inconclusive, Vaccinia mCherry -28%, HCMV antiviral -72*, Marburg entry inh -2% and FMDV inh -11%.
Screening CCc1c(-c2cccc(OC)c2)ncn1Cc1cccc(-c2ccccc2)c1 returned Vaccinia Venus inconclusive, Vaccinia mCherry -18%, HCMV antiviral inconclusive and FMDV inh 32µM*.
Screening COc1ccc(/C(=C\C(=O)O)c2nccc3cc(OC)c(OC)cc23)cc1OC returned FMDV inh -23%.
Screening NC1=NC[C@H](Cc2ccc(O)cc2)N1CCc1cc(C(F)(F)F)cc(C(F)(F)F)c1 returned Vaccinia Venus -1%, Vaccinia mCherry -11%, HCMV antiviral -26 and FMDV inh -14%.
Screening COc1ccc(CCNCC(O)Cn2c3ccccc3c3ccccc32)cc1OC (stereo not drawn) returned HCMV antiviral -64* and FMDV inh -22%.
`CCn1ccc2c(OCC(=O)Nc3ccc(OC)cc3OC)cccc2c1=O` gave Vaccinia Venus -14%, Lassa entry inh -29%[46.1 µM], Vaccinia mCherry -15%, HCMV antiviral 5 and FMDV inh -20%.
Screening O=C(Nc1ccc(Cl)c(C(F)(F)F)c1)C1CCN(S(=O)(=O)c2cccc3nonc23)CC1 returned Vaccinia Venus -12%, Lassa entry inh inconclusive, Vaccinia mCherry -14%, HCMV antiviral inconclusive, Marburg entry inh inconclusive and FMDV inh 32µM*.
COc1ccc(CCn2c(C)c(C(C)=O)c(C(C)=O)c2C)cc1OC was read as Vaccinia Venus -14%, Lassa entry inh 1%, Vaccinia mCherry -12%, HCMV antiviral 4, Marburg entry inh -1% and FMDV inh -14%.
Cc1nn(-c2ccccc2)c(N)c1Sc1cccc([N+](=O)[O-])c1 was read as Lassa entry inh 0%, HCMV antiviral -76*, Marburg entry inh -21% and FMDV inh inconclusive.
For NC(=O)C1CCN(CC(=O)N2N=CCC2c2ccccc2)CC1 (stereo not drawn) the results were Vaccinia Venus -7%, Vaccinia mCherry inactive, HCMV antiviral -103* and FMDV inh 2%.
For Cc1cccc(-n2ncc3c2CCCC3NC(=O)C2=CC(=O)CC(C)(C)O2)c1C (stereo not drawn) the results were Vaccinia Venus -13%, Lassa entry inh -22%, Vaccinia mCherry -8%, HCMV antiviral -68*, Marburg entry inh inconclusive and FMDV inh inconclusive.
`CCc1ccc(NC(=O)CSc2nc3c(sc4ccccc43)c(=O)n2CCN(CC)CC)cc1` gave Vaccinia Venus -18%, Lassa entry inh 28%[46.1 µM], Vaccinia mCherry inconclusive, HCMV antiviral -60* and FMDV inh -30%.
`CCOc1ccc(C2=CS/C(=C(\C#N)c3nnc4n3CCCCC4)N2CC)cc1` gave Vaccinia Venus -22%, Lassa entry inh inconclusive, Vaccinia mCherry inconclusive, HCMV antiviral -63*, Marburg entry inh inconclusive and FMDV inh inconclusive.
For CC(C)NC(=O)c1csc(C(O)c2cccc(N(C)C)c2)n1 (stereo not drawn) the results were HCMV antiviral -75*.
`CCC1CCCCN1S(=O)(=O)c1cc2c(cc1C)NC(=O)CO2` (stereo not drawn) gave Vaccinia Venus -19%, Lassa entry inh -5%[46.1 µM], Vaccinia mCherry -18%, HCMV antiviral -23 and FMDV inh -7%.
`CC1CN(C(=S)Nc2ccc(F)cc2F)CC(C)O1` (stereo not drawn) gave HCMV antiviral 16 and FMDV inh -1%.
For COc1ccc(-c2cc(-c3ccc(C)cc3)n[nH]2)c(O)c1 the results were Vaccinia Venus -30%, Vaccinia mCherry -26%, HCMV antiviral 126 and FMDV inh 43%.
For COc1ccc(Nc2nc(N3CCCC3)nc(N3CCCC3)n2)c(OC)c1 the results were Lassa entry inh -19%, HCMV antiviral -92*, Marburg entry inh 2.1µM* and FMDV inh -16%.
Screening CCC(C)Sc1cc(-c2nc3ccc(C)cn3c2NCc2ccccc2)ccc1OC (stereo not drawn) returned Vaccinia Venus inconclusive, Vaccinia mCherry 10µM*, HCMV antiviral -77* and FMDV inh 16µM*.
`COC(=O)[C@@]1(Cc2ccccc2)[C@@H]2C(=CC(=O)[C@H]2CC(=O)C(=O)N(C)C)CN1C(=O)c1ccccc1` gave Vaccinia Venus inconclusive, Lassa entry inh inconclusive, Vaccinia mCherry inconclusive, Marburg entry inh 21µM* and FMDV inh 14µM*.

Screening results from PubChem.
